# Reference: the supplement of paper PMC4962491
# ± gives the standard deviation of the averaged measurements. In all, about 1,600 compounds were measured (“mitochondrial oxygen consumption rate normalised to cell number, Z score over the library”: median about 0.065, lowest 2% from about -2.2 on). What follows is part of a selection rich in the lowest values, with near analogues and random picks from the rest.
# Test system: FaDu
# Assay: mitochondrial oxygen consumption rate normalised to cell number, Z score over the library; higher = higher oxygen consumption (negative = OCR reduction)
# Conditions: treatment time 24 h; assay medium: 5 mM galactose, 5 mM pyruvate, 4 mM glutamine; 10 µM
# Protocol: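 Primary screen: FaDu cells were incubated 24 h with Pharmakon 1600 / TDI oncology set compounds at 2 or 10 uM. Mitochondrial-specific OCR (basal minus 2 uM antimycin A) was measured on a Seahorse XF96 in assay medium with 5 mM galactose, 5 mM pyruvate and 4 mM glutamine, then corrected for Hoechst cell number and expressed as a Z score […]. Compounds that cut cell number by >66% were excluded. Two repeats.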
row,Structure (SMILES),mitochondrial oxygen consumption rate normalised
1,Oc1ccc2ccccc2c1 [beta-NAPHTHOL],0.778 ± 0.095
2,C/C=C(/C)C(=O)O[C@H]1[C@H](OC(C)=O)[C@@]2(CO)C(CC1(C)C)C1=CCC3[C@@]4(C)CCC(O[C@@H]5O[C@H](C(=O)O)[C@@H](O[C@@H]6O[C@H](CO)[C@@H](O)[C@H](O)[C@H]6O)[C@H](O)[C@H]5O[C@@H]5O[C@H](CO)[C@@H](O)[C@H](O)[C@H]5O)[C@](C)(CO)C4CC[C@@]3(C)[C@]1(C)C[C@H]2O.C/C=C(\C)C(=O)O[C@H]1[C@H](OC(C)=O)[C@@]2(CO)C(CC1(C)C)C1=CCC3[C@@]4(C)CCC(O[C@@H]5O[C@H](C(=O)O)[C@@H](O[C@@H]6O[C@H](CO)[C@@H](O)[C@H](O)[C@H]6O)[C@H](O)[C@H]5O[C@@H]5O[C@H](CO)[C@@H](O)[C@H](O)[C@H]5O)[C@](C)(CO)C4CC[C@@]3(C)[C@]1(C)C[C@H]2O (stereo partly drawn),0.3 ± 0.096
3,N=C(NCCCCCCNC(=N)NC(=N)Nc1ccc(Cl)cc1)NC(=N)Nc1ccc(Cl)cc1,-3.36 ± 0.16
4,CC(C)NC(=N)NC(=N)Nc1ccc(Cl)cc1,-0.293 ± 0.099
5,N=C(N)NC(=N)NCCc1ccccc1,-1.85 ± 0.1
6,CN(C)c1cnccn1,0.284 ± 0.5
7,CC[C@H]1OC(=O)C[C@@H](O)[C@H](C)[C@@H](O[C@@H]2O[C@H](C)[C@@H](O)[C@H](N(C)C)[C@H]2O)[C@@H](CCN2C[C@H](C)C[C@H](C)C2)C[C@@H](C)C(=O)/C=C/C(C)=C/[C@@H]1CO[C@@H]1O[C@H](C)[C@@H](O)[C@@H](OC)[C@H]1OC,0.2667 ± 0.0014
8,CCCNC(C)C(=O)Nc1ccccc1C (stereo not drawn),-0.507 ± 1.1
9,CC(C)[C@H](N)C(=O)OCC(CO)OCn1cnc2c(=O)nc(N)[nH]c21 (stereo partly drawn),1.37 ± 0.77
10,N#Cc1ccc2[nH]cc(CCCCN3CCN(c4ccc5oc(C(N)=O)cc5c4)CC3)c2c1,-0.383 ± 0.58
11,CCN(CC)C(=O)N1CCN(C)CC1,1.02 ± 0.63
12,CCOCCOc1ccccc1C(N)=O,1.14 ± 0.52
13,Cc1c2oc3c(C)ccc(C(=O)N[C@@H]4C(=O)N[C@H](C(C)C)C(=O)N5CCC[C@H]5C(=O)N(C)CC(=O)N(C)[C@@H](C(C)C)C(=O)O[C@@H]4C)c3nc-2c(C(=O)N[C@@H]2C(=O)N[C@H](C(C)C)C(=O)N3CCC[C@H]3C(=O)N(C)CC(=O)N(C)[C@@H](C(C)C)C(=O)O[C@@H]2C)c(N)c1=O,-4.48 ± 0.4
14,CO[C@H]1C[C@H](O[C@@H]2/C(C)=C/C[C@@H]3C[C@@H](C[C@]4(CC[C@H](C)[C@@H](C5CCCCC5)O4)O3)OC(=O)[C@@H]3C=C(C)/C(=N/O)[C@H]4OC/C(=C\C=C\[C@@H]2C)[C@]43O)O[C@@H](C)[C@@H]1O,0.0124 ± 0.37
15,CN(C)CCc1c[nH]c2ccc(C[C@H]3COC(=O)N3)cc12,0.529 ± 0.45
16,CCC(=O)O[C@H](CC(=O)O)C[N+](C)(C)C,-0.676 ± 0.16
17,C[C@]12CCC(=O)C=C1CC[C@@H]1[C@@H]2[C@@H](O)C[C@@]2(C)[C@H]1CC[C@]2(O)C(=O)COP(=O)(O)O,1.06 ± 0.71
18,NCCc1cc[nH]n1,-0.155 ± 0.3
19,CCCCCCOC(=O)NC(=N)c1ccc(NCc2nc3cc(C(=O)N(CCC(=O)OCC)c4ccccn4)ccc3n2C)cc1,0.662 ± 0.54
20,Cc1ncc(COP(=O)([O-])[O-])c(CN(CCN(CC(=O)O)Cc2c(COP(=O)([O-])O)cnc(C)c2O)CC(=O)O)c1O.[Mn].[Na+].[Na+].[Na+],0.342 ± 0.21
21,CCCOc1ccc2[nH]c(NC(=O)OC)nc2c1,0.108 ± 0.53
22,CCCCC(=O)O[C@]1(C(=O)CO)[C@@H](C)C[C@H]2[C@@H]3CCC4=CC(=O)C=C[C@]4(C)[C@@]3(F)[C@@H](O)C[C@@]21C,-0.0902 ± 0.67

row,Structure (SMILES),mitochondrial oxygen consumption rate normalised
1,O=C1CN2Cc3c(ccc(Cl)c3Cl)N=C2N1,1.01 ± 0.66
2,C[C@]12CC[C@@H]3c4ccc(O)cc4CC[C@H]3[C@@H]1C[C@@H](O)[C@@H]2O,-0.347 ± 0.41
3,C[C@]12CC[C@@H]3c4ccc(O)cc4CC[C@H]3[C@@H]1CC[C@@H]2O,-0.551 ± 0.072
4,C[C@]12CC[C@@H]3c4ccc(O)cc4C[C@@H](CCCCCCCCC[S+]([O-])CCCC(F)(F)C(F)(F)F)[C@H]3[C@@H]1CC[C@@H]2O (stereo partly drawn),-2.25 ± 2.2
5,N=C(N)NS(=O)(=O)c1ccc(N)cc1,-0.417 ± 0.81
6,O=C[C@H](O)[C@@H](O)[C@H](O)CO,-0.552 ± 0.11
7,CC(C)(C)CC(C)(C)c1ccc(OCCOCC[N+](C)(C)Cc2ccccc2)cc1,-6.2 ± 0.063
8,Cc1cc(C(C)(C)CC(C)(C)C)ccc1OCCOCC[N+](C)(C)Cc1ccccc1,-5.95 ± 0.082
9,CO[C@H]1C[C@@H]2CC[C@@H](C)[C@@](O)(O2)C(=O)C(=O)N2CCCC[C@H]2C(=O)O[C@H]([C@H](C)C[C@@H]2CC[C@@H](OCCO)[C@H](OC)C2)CC(=O)[C@H](C)/C=C(\C)[C@@H](O)[C@@H](OC)C(=O)[C@H](C)C[C@H](C)/C=C/C=C/C=C/1C,-1.07 ± 0.18
10,C(=C\c1ccccc1)/CN1CCN(C(c2ccccc2)c2ccccc2)CC1,-0.167 ± 0.011
11,COc1ccc2cc(CCC(C)=O)ccc2c1,0.808 ± 0.11
12,O=C(Nc1ccccc1)c1ccccc1O,-0.209 ± 0.021
13,CC1CCCC(C)N1 (stereo not drawn),-0.441 ± 0.17
14,O=C(CCCCCCCC(=O)NCCO)NCCO,-0.567 ± 0.53
15,Cn1nnnc1SCC1=C(C(=O)O)N2C(=O)[C@@H](NC(=O)[C@H](O)c3ccccc3)[C@H]2SC1,0.376 ± 0.31
16,COCCCOc1ccnc(C[S+]([O-])c2nc3ccccc3[nH]2)c1C (stereo not drawn),0.0779 ± 0.21
17,CCN(CC)CCOC(=O)C(Cc1cccc2ccccc12)CC1CCCO1 (stereo not drawn),-0.531 ± 1.6
18,O=C(O)c1cc(O)c2c(c1)[C@H]([C@H]1c3cc(C(=O)O)cc(O)c3C(=O)c3c(O[C@@H]4O[C@H](CO)[C@@H](O)[C@H](O)[C@H]4O)cccc31)c1cccc(O[C@@H]3O[C@H](CO)[C@@H](O)[C@H](O)[C@H]3O)c1C2=O,0.905 ± 0.018
19,COc1cccc2c1C(=O)c1c(O)c3c(c(O)c1C2=O)C[C@@](O)(C(=O)CO)C[C@@H]3O[C@H]1C[C@H](N)[C@@H](O)[C@H](C)O1,-2.82 ± 0.22
20,CCCCC(=O)OCC(=O)[C@]1(O)Cc2c(O)c3c(c(O)c2[C@@H](O[C@H]2C[C@H](NC(=O)C(F)(F)F)[C@H](O)[C@H](C)O2)C1)C(=O)c1c(OC)cccc1C3=O [valrubicin],-0.0886 ± 0.77
21,Cn1nnnc1SCC1=C(C(=O)O)N2C(=O)[C@@H](NC(=O)[C@H](OC=O)c3ccccc3)[C@H]2SC1,0.0513 ± 0.34
